According to PubChem BioAssay (NCI):
The panel holds about 83,000 compounds, 20% with a hit somewhere; the sample as a whole holds those more often.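 Activity criterion: percent growth below 10, measured after cells in 96-well plates were exposed to a single compound concentration for 48 hours.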 The source made the active and inactive calls.

Legend:
Test in all cases: NCI-60 one-dose screen, 48 h (100 = growth as untreated, 0 = no growth, -100 = all killed)
Conditions in all cases: 10 µM unless noted
HCT-15 colon = system: HCT-15 colon
HT29 colon = system: HT29 colon
SNB-75 CNS = system: SNB-75 CNS
SNB-19 CNS = system: SNB-19 CNS
U251 CNS = system: U251 CNS
PC-3 prostate = system: PC-3 prostate
SK-MEL-5 melanoma = system: SK-MEL-5 melanoma
UACC-62 melanoma = system: UACC-62 melanoma
LOX IMVI melanoma = system: LOX IMVI melanoma
SK-MEL-28 melanoma = system: SK-MEL-28 melanoma

Measured: growth

O=C(O)c1ccc(-n2cc(/C=N/Nc3ccc(Cl)cc3)c(-c3ccc(F)c(F)c3)n2)cc1
inactive: HCT-15 colon 52.1% | HT29 colon 93.4% | SNB-75 CNS 89.6% | SNB-19 CNS 86.6% | U251 CNS 81.1% | PC-3 prostate 60.2% | SK-MEL-5 melanoma 72.3% | UACC-62 melanoma 39.1% | LOX IMVI melanoma 44.2% | SK-MEL-28 melanoma 73.6%

C/C(=N\N=C1/SCC(=O)N1c1ccccc1)c1ccco1
inactive: HCT-15 colon 112% | HT29 colon 136% | SNB-75 CNS 185% | SNB-19 CNS 113% | U251 CNS 102% | PC-3 prostate 94.7% | SK-MEL-5 melanoma 88.8% | UACC-62 melanoma 122% | LOX IMVI melanoma 94.2% | SK-MEL-28 melanoma 112%

c1coc(CSc2ncnc3nc[nH]c23)c1
inactive: HCT-15 colon 101% | HT29 colon 110% | SNB-75 CNS 95.1% | SNB-19 CNS 86.2% | U251 CNS 102% | PC-3 prostate 90.1% | SK-MEL-5 melanoma 109% | UACC-62 melanoma 98.3% | LOX IMVI melanoma 89.2% | SK-MEL-28 melanoma 108%

Nc1ncnc2c1c(C(F)(F)F)cn2[C@@H]1O[C@H](CO)[C@@H](O)[C@H]1O
inactive: SNB-19 CNS 14.6% | PC-3 prostate 12.1%
active: HCT-15 colon 4.22% | HT29 colon 1.42% | SNB-75 CNS -35.1% | U251 CNS 3.73% | SK-MEL-5 melanoma -32.1% | UACC-62 melanoma -38.6% | LOX IMVI melanoma 6.25% | SK-MEL-28 melanoma 1.5%

C=CCn1c(SCC(=O)Nc2ccc(/C(C)=N\O)cc2)nnc1-c1cc(-c2ccc(OC)cc2)nc2ccccc12
inactive: HCT-15 colon 36.3% | HT29 colon 42% | SNB-75 CNS 57.4% | SNB-19 CNS 44.5% | U251 CNS 29.8% | PC-3 prostate 29.9% | SK-MEL-5 melanoma 36.4% | UACC-62 melanoma 37.7% | SK-MEL-28 melanoma 61.7%
active: LOX IMVI melanoma -65.4%

Cc1ccc(-c2cc(-c3nnc(SCC(=O)c4ccccc4)o3)c3ccccc3n2)cc1
inactive: HCT-15 colon 96.3% | HT29 colon 90.1% | SNB-75 CNS 57.1% | SNB-19 CNS 101% | U251 CNS 98.3% | PC-3 prostate 95.5% | SK-MEL-5 melanoma 95.3% | UACC-62 melanoma 90.8% | LOX IMVI melanoma 92.4% | SK-MEL-28 melanoma 96.6%

C=C1C(=O)O[C@H]2[C@H]1CC/C(COC(=O)c1cccc3ccccc13)=C\CC[C@@]1(C)O[C@@H]21
inactive: SNB-75 CNS 29% | SNB-19 CNS 10.5%
active: HCT-15 colon -46.9% | HT29 colon -84.2% | U251 CNS -83.7% | PC-3 prostate -70.9% | SK-MEL-5 melanoma -89% | UACC-62 melanoma -76.9% | LOX IMVI melanoma -92.2% | SK-MEL-28 melanoma -56.7%

COc1ccc(C(=O)Cn2cnc3c(Nc4cc(C(=O)Nc5ccc(N6CCN(CCO)CC6)cc5)ccc4C)ncnc32)cc1
inactive: HCT-15 colon 102% | HT29 colon 101% | SNB-75 CNS 79.4% | SNB-19 CNS 108% | U251 CNS 105% | PC-3 prostate 105% | SK-MEL-5 melanoma 102% | UACC-62 melanoma 104% | LOX IMVI melanoma 94.2% | SK-MEL-28 melanoma 105%

COc1ccc(/C=N/C2=NNC(C)(c3ccccc3O)N2C(Cc2c[nH]c3ccccc23)C(=O)O)cc1 (stereo not given)
inactive: HCT-15 colon 39.7% | SNB-75 CNS 32.5% | SNB-19 CNS 27.8% | U251 CNS 21% | PC-3 prostate 23.8% | UACC-62 melanoma 17.7% | LOX IMVI melanoma 19.2% | SK-MEL-28 melanoma 33.5%
active: HT29 colon 5.86% | SK-MEL-5 melanoma -78.3%

CCOC(=O)n1cnc2c(Cl)ncnc21
inactive: HCT-15 colon 112% | HT29 colon 106% | SNB-75 CNS 93.9% | SNB-19 CNS 86.4% | U251 CNS 101% | PC-3 prostate 113% | SK-MEL-5 melanoma 95.8% | UACC-62 melanoma 104% | LOX IMVI melanoma 88.6% | SK-MEL-28 melanoma 121%

O=C(CSc1nnc(-c2ccc(Cl)cc2)o1)Nc1ccc(C(=O)/C=C/c2ccccc2)cc1
inactive: HCT-15 colon 96.7% | HT29 colon 98% | SNB-75 CNS 90.4% | SNB-19 CNS 86.9% | U251 CNS 99.3% | PC-3 prostate 99.4% | SK-MEL-5 melanoma 98% | UACC-62 melanoma 85.6% | LOX IMVI melanoma 85.3% | SK-MEL-28 melanoma 105%

COc1ccc(/C=C2\CS(=O)(=O)C/C(=C\c3ccc(OC)cc3)C2=O)cc1
inactive: SNB-75 CNS 60.2%
active: HCT-15 colon 2.14% | HT29 colon -51.2% | SNB-19 CNS 3.69% | U251 CNS -3.78% | PC-3 prostate -33.5% | SK-MEL-5 melanoma -91.5% | UACC-62 melanoma -64.1% | LOX IMVI melanoma -26.7% | SK-MEL-28 melanoma -23.4%

COc1cc2nc(C(=O)N3CCCCC3)cc(Nc3ccccc3)c2cc1OC
inactive: HCT-15 colon 102% | HT29 colon 104% | SNB-75 CNS 97.5% | SNB-19 CNS 104% | U251 CNS 102% | PC-3 prostate 114% | SK-MEL-5 melanoma 95.6% | UACC-62 melanoma 104% | LOX IMVI melanoma 94.9% | SK-MEL-28 melanoma 110%
